This note sets out measurements from PubChem BioAssay AID686978 (National Center for Advancing Translational Sciences (NCATS), 2013).

The campaign covered roughly 420,000 compounds. About 64,000 (15%) were called active. Another 27% or so got no clear call; they are omitted. Calls come from the whole dose curve; as a rule, active = well fitted inhibition curve with a large enough effect; inconclusive = small, poorly fitted or top-dose-only effect; inactive = flat fitted curve, though single readings scatter. A selection follows. A call without a number means that no potency is given here.
Potency is the fitted concentration of half-maximal effect.

The nature of this assay: qHTS for Inhibitors of human tyrosyl-DNA phosphodiesterase 1 (TDP1): qHTS in cells in absence of CPT. Note: nearly all actives have a fitted effect of over 55% in size. To be noted: DT40 Tdp1-/- hTDP1 cells, no CPT, ATP luminescence, 48 h; activity change, negative = growth inhibition: at 46.2 µM (top of the series). The procedure, abridged:
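Stably hTDP1-transfected Tdp1-null chicken DT40 cells were treated with library compounds minus camptothecin and grown for at least 48 hr at 37 °C, after which cellular ATP was quantified by luminescence.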
For orientation: In qHTS, concentration-response curves come from the screen itself.
In the case of `COc1ccc(C(=O)NNC(=O)c2cnccn2)cc1[N+](=O)[O-]`, the Potency result was “inactive”.

Consider `COc1ccccc1N1CCN(C(=O)C(=O)N/N=C/c2ccccc2F)CC1`, for which the Potency entry was “inactive”.

Turning to `CN(C(=O)CSc1nnc(C2CC2)n1C)C1CCCc2ccccc21` (stereo unspecified), the Potency result was “inactive”.

Take `CCOc1ccc(C(=O)NC(=S)Nc2ccc(NC(=O)C(C)C)cc2)cc1[N+](=O)[O-]`: the Potency entry is “inactive”.

As for `O=C(CC(=O)N/N=C\c1ccc(F)cc1)NCCc1ccccc1`, the Potency entry is “inactive”.

As to `C#CCN(N(C)c1ncc(C(F)(F)F)cc1Cl)S(=O)(=O)c1ccc2ccccc2c1`, the Potency entry is “inactive”.

As for `O=C(Nc1cccnc1Cl)c1cc(-c2ccccc2O)on1`, the Potency result was “inactive”.

Consider `O=C(Nc1ccccc1N1CCOCC1)c1csc2c1CCCC2`, for which the Potency entry is “inactive”.

With `O=C1CCCC(O)=C1N=Nc1ccc2ncsc2c1`, the Potency entry was “inactive”.

With `O=C(OCC(=O)N1CCc2ccccc21)C1CCCN1S(=O)(=O)c1ccc(Cl)cc1` (stereo unspecified), the Potency entry is “inactive”.

As for `C=CCNc1nc(Nc2ccc(Cl)cc2)nc(OC)n1`, the Potency entry was “inactive”.

As to `C/C(=N\NC(=O)Cc1ccccc1[N+](=O)[O-])c1cccnc1`, the Potency result was “inactive”.

Consider `O=C1c2ccccc2NC(c2ccccc2O)N1NS(=O)(=O)c1ccccc1` (stereo unspecified), for which the Potency result is “inactive”.

`O=C(CSc1nc(C2CC2)nc2ccccc12)Nc1cccc(O)c1`: the Potency entry was “inactive”.

For `COC(=O)CCNC(=O)c1ccc2[nH]c(C)c(C)c2c1`, the Potency entry was “inactive”.

As to `O=S(=O)(c1ccc(F)cc1)N1CC=C(c2ccccc2)CC1`, the Potency entry is “inactive”.

Turning to `CSCCC(NC(=O)COc1ccccc1)C(=O)OCC(=O)c1cc2ccccc2o1` (stereo unspecified), the Potency result is “inactive”.

As to `CCn1c(SCC(=O)Nc2sc(C)c(C)c2C#N)nnc1C1CC1`, the Potency result is “inactive”.

In the case of `S=C(Nc1ccc(Cl)cc1Cl)N1CCCC1`, the Potency result was “inactive”.

Take `CCOc1ccc(NC(=O)CN(C)C(=O)CSc2ccccc2)cc1OCC`: the Potency entry was “inactive”.

For the compound `O=S(=O)(c1ccc(Br)cc1)N1CCC(c2nc3ccccc3[nH]2)CC1`, the Potency was 20.6 µM (active).

Turning to `Nc1ncnc2c1ncn2[C@@H]1O[C@H](CNCc2cccn2-c2nccs2)[C@@H](O)[C@H]1O`, the Potency entry was “inactive”.

Consider `Cc1nn(C)c(C)c1Sc1ccccc1N`, for which the Potency entry was “inactive”.

As to `O=C(Oc1ccc(-c2nc(-c3ccccn3)no2)cc1)c1ccccc1`, the Potency is 9.2 µM (active).

For `Cc1ccc(/C=C/C(=O)OCC(=O)Nc2cccnc2Cl)cc1`, the Potency entry is “inactive”.

Take `O=C(O)CC(SCC(=O)Nc1ccc(Br)cc1)C(=O)O` (stereo unspecified): the Potency result is “inactive”.

For `NS(=O)(=O)c1ccc(N=Cc2ccc(Br)s2)cc1`, the Potency result was “inactive”.

For `CCCC(=O)Nc1cccc(-c2cn3ccsc3n2)c1`, the Potency entry is “inactive”.

Turning to `O=C(COC(=O)C12CC3CC(CC(C3)C1)C2)NCc1ccco1`, the Potency entry was “inactive”.

For `CSc1nc2sc3c(c2c(=O)[nH]1)CCc1ccccc1-3`, the Potency result is “inactive”.

Take `CCOC(=O)C1CCN(c2ncnc3c2c(-c2ccccc2)cn3-c2ccc(C)cc2)CC1`: the Potency was 18.4 µM (active).

With `Cc1ccccc1CN1CCC(CNC(=O)c2cc3ccc4cccnc4c3[nH]2)CC1`, the Potency is 23.1 µM (active).

In the case of `Fc1ccccc1OCCCCn1cncn1`, the Potency result is “inactive”.

With `CC(C)Oc1ccc(CCc2n[nH]c(=S)n2Cc2ccccc2)cc1`, the Potency is 20.6 µM (active).

Consider `Oc1ccc2ccccc2c1C=Nc1ccccc1`, for which the Potency entry was “inactive”.

With `CCCNc1c(N)c(=O)c1=O`, the Potency result was “inactive”.

For `O=P(c1cccs1)(c1cccs1)c1cccs1`, the Potency entry is “inactive”.

On to `CCn1c(CNc2ccc(OC)cc2)nnc1SCC(=O)c1ccc(OC)cc1`, for which the Potency entry was “inactive”.

On to `CC(C)(C)NC(=O)C(CCc1ccccc1)n1c(=O)c(-c2ccccc2)nc2ccccc21` (stereo unspecified), for which the Potency was 2.91 µM (active).

Turning to `CC(=O)Nc1ccc(NC(=O)C(C)n2c3ccccc3c3nc(=O)cc(C)n32)cc1` (stereo unspecified), the Potency entry was “inactive”.

Take `CC(=O)Nc1ccc(NC(=O)C2CCCN2S(=O)(=O)c2cccc(C(F)(F)F)c2)cc1` (stereo unspecified): the Potency entry was “inactive”.

As for `CC(C)n1ncc2c(C(=O)N3CCN(Cc4cccs4)CC3)cc(C3CC3)nc21`, the Potency was 25.9 µM (active).

With `CCCn1nc(C(=O)N2CCCc3ccccc32)c2ccccc2c1=O`, the Potency was 18.4 µM (active).

`CCCc1nc2c(C)cc(-c3nc4ccccc4n3C)cc2n1Cc1ccc(-c2ccccc2C(=O)O)cc1`: the Potency result was “inactive”.

Consider `CCCCCN1CC(O)=C(c2ccccc2)C1=N`, for which the Potency result is “inactive”.

For the compound `CCN(CC)C(=O)CSc1nnc(-c2cccc(OC)c2)o1`, the Potency result is “inactive”.

With `Cc1nc2ccc(NC(=O)C3CCCCC3)cc2s1`, the Potency result is “inactive”.

For `CCOc1ccccc1C(=O)NC1(C(F)(F)F)C(=O)Nc2c1c(=O)[nH]c(=O)n2-c1ccc(F)cc1` (stereo unspecified), the Potency result is “inactive”.

For the compound `COc1ccc(CNc2nc(-c3ccccc3)nn2C(=O)c2ccccc2OC)cc1`, the Potency was 18.4 µM (active).

As for `CS(=O)(=O)c1ccc2nc(NC(=O)c3ccc(Cl)nc3)sc2c1`, the Potency entry was “inactive”.

In the case of `CC1=C(/C=C/C(C)=C/C=C/C(C)=C/C=C/C=C(C)/C=C/C=C(C)/C=C/C2=C(C)CCCC2(C)C)C(C)(C)CCC1`, the Potency result is “inactive”.

For the compound `NC(=O)c1ccc(N2CCCC2)nc1`, the Potency result is “inactive”.

Turning to `COc1ccc(NC(=O)c2sc(N)nc2-c2ccccc2)cc1`, the Potency entry is “inactive”.

For `CCC1(CC)NC(=O)N(Cc2nc3ccccc3s2)C1=O`, the Potency entry was “inactive”.

Turning to `CC(=O)Cc1nsc(NC(=O)c2csc3c2CCCC3)n1`, the Potency entry was “inactive”.

For the compound `O=S(=O)(NCc1ccccc1Cl)c1cnc[nH]1`, the Potency result is “inactive”.

For `O=C(O)C1CCN1C1CCCCC1` (stereo unspecified), the Potency entry is “inactive”.

As to `Cc1ccccc1C(=O)O`, the Potency entry is “inactive”.

For `COCCCNC(=O)CSc1nc2ccc(N3CCOCC3)cc2c(=O)n1CCc1ccccc1`, the Potency entry is “inactive”.

Turning to `Cc1ccc(C)c(NC(=O)COC(=O)c2nn(C)c(=O)c3ccccc23)c1`, the Potency entry is “inactive”.

For `O=C(Nc1ccc(C(=O)O)cc1)/C(=C\c1ccccc1)NC(=O)c1ccc(Br)cc1`, the Potency result is “inactive”.

On to `O=C(c1cccc(C(=O)N2CCN(c3ccc(F)cc3)CC2)c1)N1CCN(c2ccc(F)cc2)CC1`, for which the Potency was 13 µM (active).

As for `Cc1nc(N2CCOCC2)c2c(C(=O)NCc3cccc(Cl)c3)c(C)oc2n1`, the Potency result is “inactive”.

Take `NC(N)=Nc1nc(-c2ccccc2)c2cc(Cl)ccc2n1`: the Potency is 16.4 µM (active).

`Cc1cccc(NC(=O)CSc2nnc(NC(=O)CN3CCOCC3)s2)c1`: the Potency result was “inactive”.

Turning to `COc1ccccc1CNC(=O)c1ccc(CS(=O)(=O)c2ccccc2)o1`, the Potency result is “inactive”.
